Sampled rows, rich in hits. Any-hit rate of the full collection: about 0.41%.
GAA glycogen: GAA glycogen-cleavage inhibition or activation. recombinant GAA, glycogen substrate, Amplex Red glucose oxidase fluorescence. Potency, µM (doses to about 76.4 µM), for the others: top-dose activity change, negative = inhibition, actives largely listed as inhibitors. 300,000 tested, 0.38% active. AID 2100;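 also: potency is read from the fitted curve at half-maximal effect; 0% = full enzyme reaction and -100% = no-enzyme basal signal; the screen sought inhibitors and activators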
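Recombinant human alpha-glucosidase (4 nM final) hydrolysed bovine liver glycogen (30 ug) for 40 min at 37 C in pH 5.0 citrate/phosphate with 0.01% Tween-20. Released glucose detected by glucose oxidase/Amplex Red, Ex 573/Em 610 nm. Compounds up to 77 uM; AC50 from Hill fits.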
GAA inhib: blocks human lysosomal alpha-glucosidase. P10253. purified human GAA, 4-MU-alpha-glucoside fluorescence. Potency, µM (series often up to 76.9 µM), for inactives: top-dose activity change, negative = inhibition, actives largely listed as inhibitors. 200,000 tested, 0.005% active. AID 1466;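 also: potency is read from the fitted curve at half-maximal effect; plate controls were uninhibited enzyme wells for no effect and no-enzyme background for full effect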
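Human enzyme at 4 nM with 400 uM 4-methylumbelliferyl-alpha-D-pyranoside, citrate/phosphate buffer pH 5.0, 0.005% Tween-20, 20 min at room temperature. Compounds up to 77 uM. 4-MU fluorescence (Ex 365/Em 440) read after NaOH/glycine stop; AC50 from Hill fit.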
N370S GC mod: N370S glucocerebrosidase modulation, Gaucher chaperone candidate; 330,000 tested, 0.092% active; Potency, µM (doses to about 59.4 µM), for inactives: top-dose activity change, negative = inhibition, most hits filed as inhibitors; N370S GC spleen homogenate, 4MU-glucoside fluorescence;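 also: potency is read from the fitted curve at half-maximal effect; 0% = full enzyme activity and -100% = no enzyme basal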
aGal spleen mod: inhibitors or activators of human alpha-galactosidase in spleen homogenate; Potency, µM (doses to about 80 µM), for the others: at the highest dose activity change, negative = inhibition, hits mostly inhibitors; AID 2107; 240,000 tested, 0.008% active; human spleen homogenate, 4MU-alpha-Gal fluorescence, 40 min; P06280;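 also: potency is read from the fitted curve at half-maximal effect; 0% = enzyme with vehicle and -100% = no enzyme basal signal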
Target sequence (P06280 32-429 limits assumed): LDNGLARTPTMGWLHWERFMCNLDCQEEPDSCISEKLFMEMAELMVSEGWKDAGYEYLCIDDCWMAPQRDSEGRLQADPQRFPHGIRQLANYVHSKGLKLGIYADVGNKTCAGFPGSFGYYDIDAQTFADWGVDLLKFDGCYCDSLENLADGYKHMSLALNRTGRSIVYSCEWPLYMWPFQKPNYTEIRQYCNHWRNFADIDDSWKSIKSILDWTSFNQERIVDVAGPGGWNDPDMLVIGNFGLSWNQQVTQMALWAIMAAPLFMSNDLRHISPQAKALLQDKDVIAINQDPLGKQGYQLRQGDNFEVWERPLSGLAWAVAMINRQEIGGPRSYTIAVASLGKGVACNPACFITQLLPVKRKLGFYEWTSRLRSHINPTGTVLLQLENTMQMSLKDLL
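Human spleen homogenate (1 ug) was the enzyme source, with 4-methylumbelliferyl-alpha-D-galactopyranoside (1 mM final) in pH 5.0 citrate buffer with 0.01% Tween-20. Compounds were titrated; after 40 min at 37C, NaOH/glycine stop, 4-MU fluorescence read; AC50 from Hill fits.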
aGlu spleen mod: inhibits or activates alpha-glucosidase in human spleen homogenate | human spleen homogenate, 4-MU-alpha-glucoside fluorescence | Potency, µM (series often up to 79.9 µM), for the others: at the top dose activity change, negative = inhibition, hits mostly inhibitors | 240,000 tested, 0.006% active | AID 2112;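 also: potency is read from the fitted curve at half-maximal effect; 0% = enzyme with vehicle and -100% = no enzyme basal signal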
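Enzyme source: human spleen homogenate, 1 ug/well. Buffer 50 mM citric acid/K phosphate pH 5.0, 0.01% Tween-20. 4-MU-alpha-glucoside 1 mM; 37 C x 40 min; NaOH/glycine stop; fluorescence.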
GLA inh pH 4.5: alpha-galactosidase A (human) inhibition, pH 4.5; P06280; activity change, negative = inhibition, % at 105 µM; purified enzyme, 4-MU-alpha-Gal fluorescence, pH 4.5; AID 1467; 230,000 tested, under 10 active;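 also: 0% = full activity with enzyme and -100% = basal without enzyme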
Starred values were filed as active, the others as inactive; ? = inconclusive; / = no result given; [ ] = remark or other dose. Calls follow the shape of the dose curve; as a rule, active = well fitted curve in the direction sought with a large enough effect; inconclusive = small, poorly fitted or top-dose-only effect, or another doubt; inactive = no such curve, though single readings can be large; an effect the other way counts as inactive or inconclusive.

SMILES	GAA glycogen	GAA inhib	N370S GC mod	aGal spleen mod	aGlu spleen mod	GLA inh pH 4.5
COc1c(-c2ccc(O)c(O)c2)oc2cc(O)cc(O)c2c1=O	35µM*	/	-10%	-6%	3%	-8
CC(C)Oc1ccc(CNC(=O)c2ccc(NC(=O)N3CC(C)Sc4ccccc43)cc2)cc1 (stereo not drawn)	-7%[76.3 µM]	/	/	/	/	/
N#Cc1nc(Cc2ccccc2)oc1NCc1ccccc1	50µM*	-4%	7%	-2%	-5%	-8
CC1(C)Cc2c(sc3ncn4c(=S)[nH]nc4c23)CO1	28µM*	-9%	1%	5%	6%	2
CCOC(=O)c1ccc(NC(=O)CS(=O)(=O)Cc2nc(-c3ccc(C)cc3)oc2C)cc1	18%[76.3 µM]	/	/	/	/	/
Cc1noc(C)c1-c1ccc2ncnc(NCc3ccc4c(c3)OCO4)c2c1	/	/	-4%	6%	6%	/
Cc1ccc(CNc2oc(-c3cccs3)nc2C#N)cc1	22µM*	?	28%	?	7%	12
COc1ccc(-c2cn(-c3ccc(C)cc3)c(S(=O)(=O)CC(=O)Nc3ccc(F)cc3)n2)cc1	4%[76.3 µM]	/	/	/	/	/
c1ccc(-c2nc(NCc3cccnc3)c3ccccc3n2)cc1	3%	-6%	?	1%	4%	-1
COC(=O)C(NC(C)=O)(Nc1sc2c(c1C(N)=O)CCCC2)C(F)(F)F (stereo not drawn)	20µM*	1%	6%	5%	-4%	-4
CC(C)OCCCn1c(=O)c2ccccc2n2c(CCC(=O)N3CCN(c4ccccn4)CC3)nnc12	-1%[76.3 µM]	/	20µM*	/	/	/
Cc1ccc(S(=O)(=O)c2cc(Nc3ccccc3)ccc2O)cc1	/	/	-2%	/	/	/
c1ccc(CN2CCC(Nc3nc(-c4cccs4)nc4ccccc34)CC2)cc1	-8%	-5%	10µM*	5%	-5%	-6
c1ccc2c(c1)Nc1ccncc1S2	18µM*	/	-1%	-12%	2%	0
COc1cc(-c2nc3cnccn3c2Nc2ccc3c(c2)OCCO3)ccc1O	7µM*	-8%	-11%	-2%	-6%	-3
CCOc1ccc(Nc2nc(Cc3nnc(SCC(=O)O)o3)cs2)cc1	14µM*	8%	-11%	-1%	-4%	-13
Cc1nc(NS(=O)(=O)c2ccccc2)sc1NC(=O)OC(C)C	28µM*	4%	1%	-3%	-7%	8
CCCCCC/C=C1\CC(C(=O)OCC)Oc2ccccc21 (stereo not drawn) (tested in a mixture with another compound)	/	/	3%[89.1 µM]	-7%[119 µM]	-7%[119 µM]	-13
COC(=O)c1[nH]c2ccc(C)cc2c1NS(=O)(=O)c1ccc(F)c(C)c1	18µM*	3%	2%	11%	6%	0
COc1ccc(COC(=O)C2=C(C)NC(=O)NC2c2cccc(OC)c2OC)cc1 (stereo not drawn)	40µM*	/	-6%	/	/	/
Cc1nc(C(=O)N2CCc3c([nH]c4ccccc34)C2c2ccccn2)cs1 (stereo not drawn)	16µM*	?	?	-4%	-8%	2
C=CC[n+]1c(-c2ccc(OC)cc2)csc1NNC(=O)Nc1ccccc1	20µM*	-10%	-16%	6%	2%	1
COc1cc(Cn2c(-c3ccc(O)c(OC)c3)nc3ccccc32)ccc1O	28µM*	/	-8%	7%	4%	1
NC(=O)NC(N)=O	/	/	11%	9%	-1%	/
O=C(NC(=S)N1CCN(c2ccc(O)cc2)CC1)c1cccs1	10µM*	/	-6%	5%	-2%	-2
SMILES	GAA glycogen	GAA inhib	N370S GC mod	aGal spleen mod	aGlu spleen mod	GLA inh pH 4.5
CC(C)c1ccc(C2N3CC4(C)CN2CC(c2ccccc2)(C3)C4=O)cc1 (stereo not drawn)	0%[76.3 µM]	/	/	/	/	/
COCOc1ccc(Br)cc1C(=O)/C=C\c1ccc2c(c1)OCO2	/	/	14%[12.8 µM]	-5%[17.5 µM]	-6%[17.4 µM]	/
Cc1cc(=O)[nH]c2ccc(S(=O)(=O)Nc3ccccc3)cc12	0%[76.3 µM]	/	0%	/	/	/
O=S(=O)(NC1c2cccc3cccc(c23)C1N1CCNCC1)c1ccc(Cl)cc1 (stereo not drawn)	7%	8%	7.1µM*	-12%	-8%	6
O=C1/C(=C/c2ccc(O)c(O)c2)Oc2ccccc21	/	/	3%	21%	2%	/
CSc1ccccc1NC(=O)CN(C)CC(=O)Nc1cc(C)ccc1C	18%	-11%	-4%	-10%	-3%	-4

Assay outcomes from PubChem BioAssay.
